# From PubChem BioAssay AID1159580 (chemical genetic matrix, 2015)
# The whole screen tested about 5,500 compounds, of which about 2,000 (36%) were called active. Roughly 18% stayed inconclusive and do not appear here. Some of the results follow. A number with no mark means an inactive call. Cut-off read from the data, not from the text of the source: active = normalized growth mostly below about 0.91 (no sharp cut-off); inconclusive = no clear call, values can overlap the other calls; inactive = mostly above about 0.92.
# Experiment: chemical genetic growth profiling, strain panel (AID 1159580);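 note: tested at 20 µM; growth read once vehicle control cultures reached saturation at 30 °C; 1 = growth at the plate median or of vehicle wells; lower values mean less growth of the strain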
# Conditions: growth OD
structure (smiles),measurement,setting,value
CO[C@]12C[C@@H](COC(=O)c3cncc(Br)c3)CN(C)[C@@H]1Cc1cn(C)c3cccc2c13,normalized growth,"S. cerevisiae deletion strains, locus YJR075W, strain HOC1, active compounds read low",0.994
same,normalized growth,"S. cerevisiae deletion strains, locus YKL009W, strain mrt4, active compounds read low",0.968
same,normalized growth,"S. cerevisiae deletion strains, locus YKL068W, active compounds read low",0.997
same,normalized growth,"S. cerevisiae deletion strains, locus YKL085W, strain MDH1 (second series), active compounds read low",0.995
same,normalized growth,"S. cerevisiae deletion strains, locus YKL085W, strain MDH1, active compounds read low",0.995
same,normalized growth,"S. cerevisiae deletion strains, locus YKL160W, strain elf1, active compounds read low",0.984
same,normalized growth,"S. cerevisiae deletion strains, locus YKL190W, strain CNB1, active compounds read low",0.999
same,normalized growth,"S. cerevisiae deletion strains, locus YKR001C, strain vps1, active compounds read low",1.02
same,normalized growth,"S. cerevisiae deletion strains, locus YKR026C, strain gcn3, active compounds read low",1.03
same,normalized growth,"S. cerevisiae deletion strains, locus YKR091W, strain srl3, active compounds read low",0.981
same,normalized growth,"S. cerevisiae deletion strains, locus YLL001W, strain dnm1, active compounds read low",0.965
same,normalized growth,"S. cerevisiae deletion strains, locus YLL026W, active compounds read low",0.989
same,normalized growth,"S. cerevisiae deletion strains, locus YLL041C, strain sdh2, active compounds read low",0.998
same,normalized growth,"S. cerevisiae deletion strains, locus YLR027C, strain aat2, active compounds read low",0.964
same,normalized growth,"S. cerevisiae deletion strains, locus YLR039C, strain RIC1, active compounds read low",1.34 [resistant] (active)
same,normalized growth,"S. cerevisiae deletion strains, locus YLR058C, strain SHM2, active compounds read low",1
same,normalized growth,"S. cerevisiae deletion strains, locus YLR102C, strain apc9, active compounds read low",1.01
same,normalized growth,"S. cerevisiae deletion strains, locus YLR113W, strain HOG1, active compounds read low",0.954
same,normalized growth,"S. cerevisiae deletion strains, locus YLR221C, strain rsa3, active compounds read low",0.973
same,normalized growth,"S. cerevisiae deletion strains, locus YLR258W, strain gsy2, active compounds read low",0.997
same,normalized growth,"S. cerevisiae deletion strains, locus YLR262C, strain YPT6 (second series), active compounds read low",1.07
same,normalized growth,"S. cerevisiae deletion strains, locus YLR262C, strain YPT6, active compounds read low",1.45 [resistant] (active)
same,normalized growth,"S. cerevisiae deletion strains, locus YLR268W, strain sec22, active compounds read low",1.01
same,normalized growth,"S. cerevisiae deletion strains, locus YLR320W, strain mms22, active compounds read low",0.983
same,normalized growth,"S. cerevisiae deletion strains, locus YLR330W, strain CHS5, active compounds read low",1.01
same,normalized growth,"S. cerevisiae deletion strains, locus YLR342W, strain FKS1 (second series), active compounds read low",0.968
same,normalized growth,"S. cerevisiae deletion strains, locus YLR342W, strain FKS1, active compounds read low",0.975
same,normalized growth,"S. cerevisiae deletion strains, locus YLR357W, strain rsc2, active compounds read low",0.969
same,normalized growth,"S. cerevisiae deletion strains, locus YLR370C, strain arc18, active compounds read low",0.985
same,normalized growth,"S. cerevisiae deletion strains, locus YLR371W, strain rom2, active compounds read low",1.01
same,normalized growth,"S. cerevisiae deletion strains, locus YLR384C, strain iki3, active compounds read low",0.991
same,normalized growth,"S. cerevisiae deletion strains, locus YLR418C, strain cdc73, active compounds read low",1.03
same,normalized growth,"S. cerevisiae deletion strains, locus YML016C, strain PPZ1, active compounds read low",1.01
same,normalized growth,"S. cerevisiae deletion strains, locus YML032C, strain rad52, active compounds read low",1.01
same,normalized growth,"S. cerevisiae deletion strains, locus YML120C, strain ndi1, active compounds read low",0.993
same,normalized growth,"S. cerevisiae deletion strains, locus YML124C, strain tub3, active compounds read low",1.01
same,normalized growth,"S. cerevisiae deletion strains, locus YMR058W, strain fet3, active compounds read low",0.992
same,normalized growth,"S. cerevisiae deletion strains, locus YMR078C, strain ctf18, active compounds read low",1
same,normalized growth,"S. cerevisiae deletion strains, locus YMR125W, strain sto1, active compounds read low",0.977
same,normalized growth,"S. cerevisiae deletion strains, locus YMR129W, active compounds read low",0.977
same,normalized growth,"S. cerevisiae deletion strains, locus YMR205C, strain PFK2, active compounds read low",0.977
same,normalized growth,"S. cerevisiae deletion strains, locus YMR223W, strain ubp8, active compounds read low",0.984
same,normalized growth,"S. cerevisiae deletion strains, locus YMR231W, strain pep5, active compounds read low",0.997
same,normalized growth,"S. cerevisiae deletion strains, locus YMR263W, strain SAP30, active compounds read low",0.997
same,normalized growth,"S. cerevisiae deletion strains, locus YMR307W, strain GAS1, active compounds read low",1.08
same,normalized growth,"S. cerevisiae deletion strains, locus YNL067W, strain RPL9B, active compounds read low",0.985
same,normalized growth,"S. cerevisiae deletion strains, locus YNL071W, strain lat1, active compounds read low",0.944
same,normalized growth,"S. cerevisiae deletion strains, locus YNL128W, strain TEP1, active compounds read low",1.01
same,normalized growth,"S. cerevisiae deletion strains, locus YNL153C, strain GIM3, active compounds read low",0.99
same,normalized growth,"S. cerevisiae deletion strains, locus YNL183C, strain NPR1, active compounds read low",0.912
same,normalized growth,"S. cerevisiae deletion strains, locus YNL209W, strain ssb2, active compounds read low",0.996
same,normalized growth,"S. cerevisiae deletion strains, locus YNL233W, strain BNI4, active compounds read low",0.997
same,normalized growth,"S. cerevisiae deletion strains, locus YNL248C, strain rpa49, active compounds read low",0.934
same,normalized growth,"S. cerevisiae deletion strains, locus YNL250W, strain rad50, active compounds read low",1
same,normalized growth,"S. cerevisiae deletion strains, locus YNL271C, strain bni1, active compounds read low",1.01
same,normalized growth,"S. cerevisiae deletion strains, locus YNL298W, strain CLA4, active compounds read low",1.01
same,normalized growth,"S. cerevisiae deletion strains, locus YNL307C, strain MCK1, active compounds read low",0.975
same,normalized growth,"S. cerevisiae deletion strains, locus YNL322C, strain KRE1 (second series), active compounds read low",0.985
same,normalized growth,"S. cerevisiae deletion strains, locus YNL322C, strain KRE1, active compounds read low",1
same,normalized growth,"S. cerevisiae deletion strains, locus YNR049C, strain mso1, active compounds read low",0.993
same,normalized growth,"S. cerevisiae deletion strains, locus YNR052C, strain pop2, active compounds read low",1
same,normalized growth,"S. cerevisiae deletion strains, locus YOL006C, strain TOP1, active compounds read low",1.06
same,normalized growth,"S. cerevisiae deletion strains, locus YOL012C, strain htz1",1.03
same,normalized growth,"S. cerevisiae deletion strains, locus YOL147C, strain pex11, active compounds read low",1.01
same,normalized growth,"S. cerevisiae deletion strains, locus YOR001W, strain rrp6, active compounds read low",0.972
same,normalized growth,"S. cerevisiae deletion strains, locus YOR061W, strain CKA2, active compounds read low",1
same,normalized growth,"S. cerevisiae deletion strains, locus YOR069W, strain VPS5, active compounds read low",1
same,normalized growth,"S. cerevisiae deletion strains, locus YOR070C, strain gyp1, active compounds read low",0.994
same,normalized growth,"S. cerevisiae deletion strains, locus YOR080W, strain dia2, active compounds read low",0.983
same,normalized growth,"S. cerevisiae deletion strains, locus YOR083W, strain WHI5, active compounds read low",0.978
same,normalized growth,"S. cerevisiae deletion strains, locus YOR106W, strain vam3, active compounds read low",0.968
same,normalized growth,"S. cerevisiae deletion strains, locus YOR136W, strain idh2, active compounds read low",0.992
same,normalized growth,"S. cerevisiae deletion strains, locus YOR144C, strain elg1, active compounds read low",1.01
same,normalized growth,"S. cerevisiae deletion strains, locus YOR184W, strain ser1, active compounds read low",0.988
same,normalized growth,"S. cerevisiae deletion strains, locus YOR231W, strain MKK1, active compounds read low",0.983
same,normalized growth,"S. cerevisiae deletion strains, locus YOR265W, strain rbl2, active compounds read low",0.987
same,normalized growth,"S. cerevisiae deletion strains, locus YOR270C, strain vph1, active compounds read low",1.01
same,normalized growth,"S. cerevisiae deletion strains, locus YOR290C, strain snf2, active compounds read low",0.982
same,normalized growth,"S. cerevisiae deletion strains, locus YOR316C, strain cot1, active compounds read low",1
same,normalized growth,"S. cerevisiae deletion strains, locus YPL051W, strain arl3, active compounds read low",0.97
same,normalized growth,"S. cerevisiae deletion strains, locus YPL055C, strain LGE1, active compounds read low",0.977
same,normalized growth,"S. cerevisiae deletion strains, locus YPL078C, strain atp4, active compounds read low",0.975
same,normalized growth,"S. cerevisiae deletion strains, locus YPL106C, strain sse1, active compounds read low",1.01
same,normalized growth,"S. cerevisiae deletion strains, locus YPL240C, strain hsp82, active compounds read low",1.02
same,normalized growth,"S. cerevisiae deletion strains, locus YPL241C, strain CIN2, active compounds read low",0.999
same,normalized growth,"S. cerevisiae deletion strains, locus YPL256C, strain CLN2, active compounds read low",0.972
same,normalized growth,"S. cerevisiae deletion strains, locus YPR119W, strain clb2, active compounds read low",1.01
same,normalized growth,"S. cerevisiae deletion strains, locus YPR141C, strain kar3, active compounds read low",1.01
same,normalized growth,"S. cerevisiae deletion strains, locus YPR163C, strain tif3, active compounds read low",1.02
same,normalized growth,"S. cerevisiae deletion strains, locus YPR167C, strain met16, active compounds read low",1.01
same,normalized growth,"S. cerevisiae deletion strains, strain wtn01, active compounds read low",1.02
same,normalized growth,"S. cerevisiae strains, strain wild type, active compounds read low",0.993
